Our source for the Inhibition values is ChEMBL document CHEMBL1157539, “Thousands of chemical starting points for antimalarial lead identification” (Nature, 2010).

Format in all cases: functional
The test system of assay [1] is Plasmodium falciparum. Briefly: GSK_TCMDC: Inhibition of Plasmodium falciparum 3D7 in whole red blood cells, using parasite LDH activity as an index of growth. Test compounds present at 2uM.
Assay [2] has as its system Plasmodium falciparum. Briefly: GSK_TCMDC: Inhibition of Plasmodium falciparum Dd2 in whole red blood cells, using parasite LDH activity as an index of growth. Test compounds present at 2uM.
A further assay relates to HepG2. Nature of the assay: GSK_TCMDC: Percent inhibition of human HepG2 cell line. Test compounds present at 10uM.

A word on the Inhibition: it is the drop in the measured response relative to a control, in per cent. With `Cl.Cn1ncc2c3c(CCN4CCC(NCc5ccc6c(c5)NC(=O)CO6)CC4)c(Cl)cnc3ccc21`, the Inhibition in the assay on Plasmodium falciparum [1] was 100%; in the assay on Plasmodium falciparum [2], 92%; with HepG2, 18%.
The like results for `COc1ccc2nc3cc(Cl)ccc3c(Nc3ccc(O)c(CNC(C)C)c3)c2c1` were, in that order, 100%, 100% and 5%.
The like results for `O=C(NCCCN1CCCCC1)c1cccc(Nc2nccc(Nc3ccc(Oc4ccccc4)cc3)n2)c1` were, in that order, 96%, 12% and 47%.
The like results for `Fc1cccc(Nc2nc(NCc3ccc4ccsc4c3)nc(Nc3cccc(F)c3)n2)c1` were, in that order, 94%, 11% and 0%.
Consider `CCc1cc2c(cc1OCCN(C)C)N(C(=O)Nc1ccc(-c3ccncc3)c(Cl)c1)CC2`, for which the Inhibition in the assay on Plasmodium falciparum [1] was determined as 95%; in the assay on Plasmodium falciparum [2], 7%; with HepG2 it was 18%.
The corresponding values for `O=C(Nc1ccc(C(F)(F)F)cc1)NC1CCN(c2ccnc3cc(Cl)ccc23)CC1.O=C(O)C(F)(F)F` are 100%, 74% and 22%.
For `Nc1cccc(CNCc2ccc(-c3ccc(-c4nc5ccccc5[nH]4)s3)cc2)c1.O=C(O)C(F)(F)F`, the Inhibition with Plasmodium falciparum [1] turned out to be 100%; in the assay with Plasmodium falciparum [2] it was 93%; in the assay on HepG2, 12%.
The corresponding values for `FC(F)(F)c1ccc(/C=C/c2cncnc2Nc2ccc3[nH]c(Cc4ccccc4)nc3c2)cc1` are 100%, 100% and 21%.
Take `Cc1ccc(NC(=O)c2ccc3ncccc3c2)cc1OC1CCN(Cc2ccco2)C1.O=C(O)C(F)(F)F` (configuration not stated): the Inhibition with Plasmodium falciparum [1] is 86%; with Plasmodium falciparum [2], 42%; in the assay with HepG2, 9%.
On to `CC(C)CCCC(C)NC[C@@H](O)[C@H](Cc1ccccc1)NC(=O)c1cc(N2CCCC2=O)cc(N(c2ccccc2)S(C)(=O)=O)c1` (some centres not stated), for which the Inhibition in the assay on Plasmodium falciparum [1] came to 99%; in the assay with Plasmodium falciparum [2] it was 97%; in the assay on HepG2, 17%.
The corresponding values for `Cc1cccc2sc(N(CCCn3ccnc3)C(=O)C=Cc3cccs3)nc12.Cl` are 91%, 9% and 0%.
Regarding `CC(=O)c1ccc2nc[nH]c(=O)c2c1`, the Inhibition in the assay with Plasmodium falciparum [1] was determined as 96%; with Plasmodium falciparum [2], 99%; with HepG2, 79%.
The corresponding values for `O=C(NCc1ccccc1)NC1CCN(c2ccnc3cc(Cl)ccc23)C1.O=C(O)C(F)(F)F` (configuration not stated) are 94%, 99% and 13%.
The corresponding values for `CN(C)Cc1c(O)ccc2[nH]c(-c3cccc(F)c3)nc12` are 99%, 71% and 9%.
The corresponding values for `N#Cc1ccc(NC2(C(=O)N3CCN(c4cccc(Cl)c4)CC3)CC2)c2ccccc12` are 94%, 66% and 0%.
Consider `N=C(N)NC(=O)Nc1cc(Cl)c(F)c(Cl)c1`, for which the Inhibition in the assay on Plasmodium falciparum [1] amounted to 100%; in the assay with Plasmodium falciparum [2] it was 64%; with HepG2, 22%.
The like results for `COc1ccc(Nc2nccc(NCCNC(=O)c3cc4ccccc4s3)n2)cc1` were, in that order, 98%, 7% and 6%.
The like results for `COc1ccccc1N1CCN(CCCCNC(=O)c2ccc(NC(=O)c3cc(Cl)cc(Cl)c3)cc2)CC1` were, in that order, 100%, 75% and 9%.
The like results for `O=C(NCC1CCN(CC2CCCCC2)C1)c1cc(-c2cccc(C(F)(F)F)c2)cs1.O=C(O)C(F)(F)F` (configuration not stated) were, in that order, 96%, 21% and 47%.
Consider `Cc1cccc2nc(-c3ccc(-c4ccc(CN5CCN(CC6CCCN(C)C6)CC5)cc4)cc3)[nH]c12.O=C(O)C(F)(F)F` (configuration not stated), for which the Inhibition with Plasmodium falciparum [1] is on record as 100%; in the assay on Plasmodium falciparum [2], 99%; in the assay with HepG2, 91%.
The like results for `Cc1ccc(Oc2c(-c3ccccc3CN3CCCC3CN(C)C)cnn(C)c2=O)cn1.O=C(O)C(F)(F)F` (configuration not stated) were, in that order, 88%, 9% and 0%.
The corresponding values for `CC(=O)c1ccc(NC(=O)Nc2ccc(N(C)c3ccnc(NC4CC4)n3)cc2)cc1` are 100%, 60% and 59%.
The corresponding values for `CCOc1cc2c(cc1OCC)C(c1cc(OC)c(O)cc1Cl)NCC2` (configuration not stated) are 100%, 97% and 15%.
For the molecule `O=C(Cc1ccc([N+](=O)[O-])cc1)N1CCc2cc3nccc(N4CCN5CCC[C@@H]5C4)c3cc21`, the Inhibition in the assay with Plasmodium falciparum [1] was determined as 95%; in the assay on Plasmodium falciparum [2], 7%; in the assay with HepG2, 0%.
The like results for `COc1ccc(NC(=O)/C=C/c2ccc(-c3ccc(-c4noc(C)n4)cc3)cc2)cc1OCCN(C)C.O=C(O)C(=O)O` were, in that order, 81%, 31% and 14%.
In the case of `O=C(O)C(F)(F)F.O=S(=O)(NCCN1CCCC1)c1ccc(-c2cccc(CNCc3ccc(F)cc3)c2)cc1`, the Inhibition came to 100% in the assay with Plasmodium falciparum [1], 41% in the assay with Plasmodium falciparum [2] and 76% in the assay on HepG2.
The corresponding values for `COc1ccc(-c2cccc(NC(=O)c3ccc(C#N)cc3)c2)cc1CN1CCCN(C)CC1.O=C(O)C(F)(F)F` are 100%, 89% and 22%.
The corresponding values for `N#Cc1ccc2[nH]c(-c3ccccc3)nc2c1` are 95%, 1% and 7%.
The corresponding values for `CC(C)COc1ccc(Cl)cc1Cc1ccc(-c2nc3cnc4ccccc4c3[nH]2)o1` are 87%, 26% and 21%.
As to `O=C(NC1CC1)c1ccc(N2CCN(Cc3ccc(Cl)cc3)CC2)nc1.O=C(O)C(F)(F)F`, the Inhibition came to 84% with Plasmodium falciparum [1], 81% in the assay on Plasmodium falciparum [2] and 16% in the assay on HepG2.
The corresponding values for `O=C(Nc1ccc(OC2CCN(Cc3ccccc3)CC2)c(Cl)c1)c1cccs1.O=C(O)C(F)(F)F` are 96%, 95% and 2%.
The like results for `N=C(N)NC(=O)Nc1ccc(Cl)c(Cl)c1` were, in that order, 95%, 13% and 29%.
The corresponding values for `CSc1nc2cc3c(cc2n1C(=O)c1ccc(C)cc1)OCCO3` are 99%, 0% and 0%.
Consider `CCN(CC)CCNc1nc(C=Cc2ccc(Cl)cc2)nc2cc3ccccc3cc12`, for which the Inhibition was found to be 100% with Plasmodium falciparum [1], 99% in the assay on Plasmodium falciparum [2] and 83% with HepG2.
